This is an account of results in article PMC3315485, “Probing the Informational and Regulatory Plasticity of a Transcription Factor DNA–Binding Domain”.

Common to all, as to assay: MITOMI; MITOMI, 295 K (22 C); buffer, salt and pH not stated in the material; high values mean tight binding
What all share (details): protein: ivt; label: fluorescent; dsDNA, one strand shown

One assay deals with T1, MarA wild type (WQR) (Escherichia coli, UniProt P0ACH5 1-127).
T1 sequence: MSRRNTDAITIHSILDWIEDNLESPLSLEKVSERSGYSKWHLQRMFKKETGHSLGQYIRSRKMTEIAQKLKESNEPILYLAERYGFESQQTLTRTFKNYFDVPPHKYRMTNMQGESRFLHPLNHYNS
In a few lines: (§1)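 MarA protein variants were made by in vitro transcription and translation with the RTS E. coli HY kit and fluorescently labelled by adding tRNA-lys-bodipy-fl. Each was tested by MITOMI against 64 synthesized variants of the mar binding site, with protein and DNA fluorescence read on Genepix at 295K. Association constants were measured by MITOMI, and each site's value is expressed relative to the highest-affinity site for that protein variant.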

In the next assay the target is T2, MarA RQR (Escherichia coli, UniProt P0ACH5 1-127, W40R).
T2 sequence: T1 sequence with W40R
The procedure, abridged:
as §1

The target of another assay is T3, MarA RTR (Escherichia coli, UniProt P0ACH5 1-127, W40R;Q43T).
T3 sequence: T1 sequence with W40R, Q43T
In a few lines:
as §1

Another assay concerns the target T4, MarA SAR (Escherichia coli, UniProt P0ACH5 1-127, W40S;Q43A).
T4 sequence: T1 sequence with W40S, Q43A
The procedure, abridged: as §1

In the next assay the target is T5, MarA TRR (Escherichia coli, UniProt P0ACH5 1-127, W40T;Q43R).
T5 sequence: T1 sequence with W40T, Q43R
The procedure, abridged: as §1

Positions count from the first letter of the chain named.

For ATGCAGCGTTTTGCTAAAT, the binding signal was 0.293 Ka relative to the best site of the variant with MarA wild type (WQR); 0.105 Ka relative to the best site of the variant with MarA RQR; 0.149 Ka relative to the best site of the variant with MarA RTR; 0.357 Ka relative to the best site of the variant with MarA SAR; 0.477 Ka relative to the best site of the variant with MarA TRR.
In the case of ATGTCTCGTTTTGCTAAAT, the binding signal with MarA wild type (WQR) is 0.301 Ka relative to the best site of the variant; with MarA RQR, 0.956 Ka relative to the best site of the variant; with MarA RTR, 0.642 Ka relative to the best site of the variant; with MarA SAR, 0.259 Ka relative to the best site of the variant; with MarA TRR, 0.462 Ka relative to the best site of the variant.
The like results for ATGGGGCGTTTTGCTAAAT were, in that order, 0.307 Ka relative to the best site of the variant, 0.11 Ka relative to the best site of the variant, 0.167 Ka relative to the best site of the variant, 0.429 Ka relative to the best site of the variant and 0.451 Ka relative to the best site of the variant.
As for ATGCGGCGTTTTGCTAAAT, the binding signal is 0.318 Ka relative to the best site of the variant with MarA wild type (WQR); 0.0951 Ka relative to the best site of the variant in the assay with MarA RQR; 0.255 Ka relative to the best site of the variant in the assay with MarA RTR; 0.379 Ka relative to the best site of the variant with MarA SAR; 0.501 Ka relative to the best site of the variant in the assay with MarA TRR.
Taken in the same sequence, the figures for ATGACACGTTTTGCTAAAT were 0.709 Ka relative to the best site of the variant, 0.337 Ka relative to the best site of the variant, 0.249 Ka relative to the best site of the variant, 0.637 Ka relative to the best site of the variant and 0.369 Ka relative to the best site of the variant.
Regarding ATGAACCGTTTTGCTAAAT, the binding signal with MarA wild type (WQR) was 0.224 Ka relative to the best site of the variant; with MarA RQR, 0.104 Ka relative to the best site of the variant; with MarA RTR, 0.204 Ka relative to the best site of the variant; with MarA SAR, 0.776 Ka relative to the best site of the variant; with MarA TRR, 0.379 Ka relative to the best site of the variant.
Regarding ATGGCGCGTTTTGCTAAAT, the binding signal with MarA wild type (WQR) was 0.334 Ka relative to the best site of the variant; in the assay with MarA RQR, 0.577 Ka relative to the best site of the variant; with MarA RTR, 0.685 Ka relative to the best site of the variant; with MarA SAR it was 0.973 Ka relative to the best site of the variant; with MarA TRR it was 0.415 Ka relative to the best site of the variant.
As to ATGAGTCGTTTTGCTAAAT, the binding signal with MarA wild type (WQR) is 0.239 Ka relative to the best site of the variant; with MarA RQR, 0.136 Ka relative to the best site of the variant; in the assay with MarA RTR, 0.173 Ka relative to the best site of the variant; in the assay with MarA SAR, 0.944 Ka relative to the best site of the variant; with MarA TRR, 0.446 Ka relative to the best site of the variant.
For ATGACGCGTTTTGCTAAAT, the binding signal with MarA wild type (WQR) was 0.362 Ka relative to the best site of the variant; with MarA RQR, 0.33 Ka relative to the best site of the variant; in the assay with MarA RTR, 0.382 Ka relative to the best site of the variant; with MarA SAR it was 0.905 Ka relative to the best site of the variant; with MarA TRR, 0.302 Ka relative to the best site of the variant.
Take ATGTTGCGTTTTGCTAAAT: the binding signal in the assay with MarA wild type (WQR) was 0.405 Ka relative to the best site of the variant; with MarA RQR, 0.193 Ka relative to the best site of the variant; with MarA RTR, 0.518 Ka relative to the best site of the variant; in the assay with MarA SAR it was 0.191 Ka relative to the best site of the variant; with MarA TRR it was 0.665 Ka relative to the best site of the variant.
In the case of ATGCTACGTTTTGCTAAAT, the binding signal with MarA wild type (WQR) is 0.363 Ka relative to the best site of the variant; with MarA RQR it was 0.117 Ka relative to the best site of the variant; in the assay with MarA RTR it was 0.285 Ka relative to the best site of the variant; in the assay with MarA SAR it was 0.491 Ka relative to the best site of the variant; with MarA TRR it was 0.571 Ka relative to the best site of the variant.
ATGAGACGTTTTGCTAAAT: the binding signal with MarA wild type (WQR) is 0.307 Ka relative to the best site of the variant; with MarA RQR, 0.0985 Ka relative to the best site of the variant; in the assay with MarA RTR, 0.229 Ka relative to the best site of the variant; with MarA SAR, 0.913 Ka relative to the best site of the variant; with MarA TRR, 0.362 Ka relative to the best site of the variant.
The like results for ATGCCTCGTTTTGCTAAAT were, in that order, 0.454 Ka relative to the best site of the variant, 0.232 Ka relative to the best site of the variant, 0.235 Ka relative to the best site of the variant, 0.486 Ka relative to the best site of the variant and 0.474 Ka relative to the best site of the variant.
The like results for ATGGCACGTTTTGCTAAAT were, in that order, 1 Ka relative to the best site of the variant, 0.647 Ka relative to the best site of the variant, 0.432 Ka relative to the best site of the variant, 0.741 Ka relative to the best site of the variant and 0.392 Ka relative to the best site of the variant.
Taken in the same sequence, the figures for ATGCCCCGTTTTGCTAAAT were 0.272 Ka relative to the best site of the variant, 0.294 Ka relative to the best site of the variant, 0.243 Ka relative to the best site of the variant, 0.492 Ka relative to the best site of the variant and 0.397 Ka relative to the best site of the variant.
Turning to ATGGGTCGTTTTGCTAAAT, the binding signal with MarA wild type (WQR) was 0.232 Ka relative to the best site of the variant; with MarA RQR it was 0.141 Ka relative to the best site of the variant; with MarA RTR, 0.203 Ka relative to the best site of the variant; with MarA SAR, 0.534 Ka relative to the best site of the variant; with MarA TRR it was 0.334 Ka relative to the best site of the variant.
In the case of ATGATCCGTTTTGCTAAAT, the binding signal is 0.22 Ka relative to the best site of the variant with MarA wild type (WQR); 0.117 Ka relative to the best site of the variant in the assay with MarA RQR; 0.175 Ka relative to the best site of the variant with MarA RTR; 0.872 Ka relative to the best site of the variant with MarA SAR; 0.466 Ka relative to the best site of the variant with MarA TRR.
Taken in the same sequence, the figures for ATGTGGCGTTTTGCTAAAT were 0.242 Ka relative to the best site of the variant, 0.105 Ka relative to the best site of the variant, 0.165 Ka relative to the best site of the variant, 0.152 Ka relative to the best site of the variant and 0.493 Ka relative to the best site of the variant.
Consider ATGCATCGTTTTGCTAAAT, for which the binding signal with MarA wild type (WQR) was 0.317 Ka relative to the best site of the variant; with MarA RQR, 0.112 Ka relative to the best site of the variant; with MarA RTR, 0.186 Ka relative to the best site of the variant; in the assay with MarA SAR, 0.449 Ka relative to the best site of the variant; with MarA TRR, 0.422 Ka relative to the best site of the variant.
The like results for ATGGAACGTTTTGCTAAAT were, in that order, 0.299 Ka relative to the best site of the variant, 0.208 Ka relative to the best site of the variant, 0.23 Ka relative to the best site of the variant, 0.646 Ka relative to the best site of the variant and 0.432 Ka relative to the best site of the variant.
Taken in the same sequence, the figures for ATGGTACGTTTTGCTAAAT were 0.294 Ka relative to the best site of the variant, 0.124 Ka relative to the best site of the variant, 0.222 Ka relative to the best site of the variant, 0.797 Ka relative to the best site of the variant and 0.39 Ka relative to the best site of the variant.
Take ATGTTCCGTTTTGCTAAAT: the binding signal with MarA wild type (WQR) was 0.197 Ka relative to the best site of the variant.
As for ATGGGCCGTTTTGCTAAAT, the binding signal in the assay with MarA wild type (WQR) is 0.236 Ka relative to the best site of the variant; with MarA RQR, 0.147 Ka relative to the best site of the variant; in the assay with MarA RTR, 0.196 Ka relative to the best site of the variant; with MarA SAR, 0.575 Ka relative to the best site of the variant; in the assay with MarA TRR it was 0.368 Ka relative to the best site of the variant.
The like results for ATGCGTCGTTTTGCTAAAT were, in that order, 0.26 Ka relative to the best site of the variant, 0.144 Ka relative to the best site of the variant, 0.153 Ka relative to the best site of the variant, 0.552 Ka relative to the best site of the variant and 0.435 Ka relative to the best site of the variant.
The like results for ATGTGCCGTTTTGCTAAAT were, in that order, 0.245 Ka relative to the best site of the variant, 0.134 Ka relative to the best site of the variant, 0.201 Ka relative to the best site of the variant, 0.236 Ka relative to the best site of the variant and 0.407 Ka relative to the best site of the variant.
Take ATGCGACGTTTTGCTAAAT: the binding signal is 0.369 Ka relative to the best site of the variant with MarA wild type (WQR); 0.148 Ka relative to the best site of the variant with MarA RQR; 0.24 Ka relative to the best site of the variant with MarA RTR; 0.43 Ka relative to the best site of the variant with MarA SAR; 0.589 Ka relative to the best site of the variant in the assay with MarA TRR.
The like results for ATGACTCGTTTTGCTAAAT were, in that order, 0.378 Ka relative to the best site of the variant, 0.586 Ka relative to the best site of the variant, 0.469 Ka relative to the best site of the variant, 0.657 Ka relative to the best site of the variant and 0.382 Ka relative to the best site of the variant.
Turning to ATGCAACGTTTTGCTAAAT, the binding signal is 0.365 Ka relative to the best site of the variant with MarA wild type (WQR); 0.142 Ka relative to the best site of the variant with MarA RQR; 0.188 Ka relative to the best site of the variant in the assay with MarA RTR; 0.461 Ka relative to the best site of the variant with MarA SAR; 0.501 Ka relative to the best site of the variant with MarA TRR.
Taken in the same sequence, the figures for ATGAAACGTTTTGCTAAAT were 0.124 Ka relative to the best site of the variant, 0.0424 Ka relative to the best site of the variant, 0.323 Ka relative to the best site of the variant, 0.852 Ka relative to the best site of the variant and 0.36 Ka relative to the best site of the variant.
As for ATGCACCGTTTTGCTAAAT, the binding signal was 0.261 Ka relative to the best site of the variant with MarA wild type (WQR); 0.132 Ka relative to the best site of the variant with MarA RQR; 0.202 Ka relative to the best site of the variant with MarA RTR; 0.497 Ka relative to the best site of the variant with MarA SAR; 0.449 Ka relative to the best site of the variant in the assay with MarA TRR.
In the case of ATGGTGCGTTTTGCTAAAT, the binding signal with MarA wild type (WQR) was 0.304 Ka relative to the best site of the variant; with MarA RQR, 0.115 Ka relative to the best site of the variant; with MarA RTR it was 0.183 Ka relative to the best site of the variant; in the assay with MarA SAR, 0.784 Ka relative to the best site of the variant; with MarA TRR, 0.382 Ka relative to the best site of the variant.
Turning to ATGGTCCGTTTTGCTAAAT, the binding signal with MarA wild type (WQR) was 0.209 Ka relative to the best site of the variant; with MarA RQR, 0.18 Ka relative to the best site of the variant; in the assay with MarA RTR, 0.146 Ka relative to the best site of the variant; with MarA SAR, 0.98 Ka relative to the best site of the variant; with MarA TRR, 0.442 Ka relative to the best site of the variant.
